Assay results from PubChem BioAssay (NCATS).
Where “and” joins values, the source holds several entries; their conditions need not be identical. Equal entries are not always repeated. Calls of active or inactive are those of the source. The rule behind the calls is not given here.

What was measured:
[1] = Immunotoxin (HA22) sensitization/mitigation study. Vehicle arm (PBS) (AID 1159510); conditions: cancer cells viability with PBS vehicle (HA22 study); series mostly up to 46.1 µM
[2] = Immunotoxin (SS1P) sensitization/mitigation study. Vehicle arm (DMEM) (AID 1159513); conditions: cell viability with vehicle (DMEM); series mostly up to 46.1 µM
Potency is the fitted concentration of half-maximal effect.

SMILES: COC(=O)C1=C(C)NC(C)=C(C(=O)OCCCN2CCC(c3ccccc3)(c3ccccc3)CC2)[C@H]1c1cccc([N+](=O)[O-])c1
- Potency [1]: 16.6 µM (active)
- Potency [2]: 26.4 µM (active)

SMILES: Cc1nnc(C(C)C)n1C1CC2CCC(C1)N2CC[C@H](NC(=O)C1CCC(F)(F)CC1)c1ccccc1 (stereo partly specified)
- Potency [1]: inactive
- Potency [2]: inactive

SMILES: COc1cc2c(cc1OC)CC(=O)N(CCCN(C)C[C@H]1Cc3cc(OC)c(OC)cc31)CC2
- Potency [1]: inactive
- Potency [2]: inactive

SMILES: COc1ccc(OC)c(-c2nnc3ccc(-c4ccc(OC)c(O[C@@H]5CCOC5)c4)nn23)c1
- Potency [1]: 8.33 µM (active)
- Potency [2]: 8.33 µM (active)

SMILES: C[C@@H](Oc1cc(-n2cnc3ccc(CN4CCN(C)CC4)cc32)sc1C(N)=O)c1ccccc1C(F)(F)F
- Potency [1]: 0.0132 µM (active)
- Potency [2]: 0.0019 µM (active)

SMILES: C[C@@H](N)C1CCC(C(=O)Nc2ccncc2)CC1 (stereo partly specified)
- Potency [1]: inactive
- Potency [2]: inactive

SMILES: CC(C)c1ccc(Cn2ccc3c4c(N)nc(NC5CC5)nc4ccc32)cc1
- Potency [1]: 3.32 µM (active)
- Potency [2]: 0.935 µM (active)

SMILES: Cc1cc(-c2ccc(CC(=O)Nc3ccc(-c4cccnc4)cc3)cc2)ccn1
- Potency [1]: 18.7 µM (active)
- Potency [2]: 18.7 µM (active)

SMILES: COc1ncc(-c2ccc3nccc(-c4ccnnc4)c3c2)cc1NS(=O)(=O)c1ccc(F)cc1F
- Potency [1]: 0.418 µM (active)
- Potency [2]: 0.235 µM (active)

SMILES: O=C(C=Cc1cccnc1)NCCCCC1CCN(C(=O)c2ccccc2)CC1
- Potency [1]: inactive
- Potency [2]: inactive

SMILES: Fc1ccc(Cl)cc1-c1nc(Nc2ccncc2)c2nccnc2n1
- Potency [1]: inactive
- Potency [2]: inactive

SMILES: COc1nc(C)cnc1NS(=O)(=O)c1cccnc1-c1ccc(-c2nnco2)cc1
- Potency [1]: inactive
- Potency [2]: inactive

SMILES: Cc1cnc(Nc2ccc(F)cc2Cl)nc1-c1c[nH]c(C(=O)N[C@H](CO)c2cccc(Cl)c2)c1
- Potency [1]: 23.5 µM (active)
- Potency [2]: 20.9 µM (active)

SMILES: Cc1c(CN2CCN(C(=O)C(C)C)CC2)sc2c(N3CCOCC3)nc(-c3cnc(N)nc3)nc12
- Potency [1]: 0.0935 µM (active)
- Potency [2]: 0.0469 µM (active)

SMILES: N#Cc1ccc(NC(=O)Nc2ccccc2Br)c2n[nH]nc12
- Potency [1]: 26.4 µM (active)
- Potency [2]: inactive

SMILES: COc1cc2nc(N3CCCN(C)CC3)nc(NC3CCN(Cc4ccccc4)CC3)c2cc1OC
- Potency [1]: 2.09 µM (active)
- Potency [2]: 13.2 µM (active)

SMILES: CCC(=O)N1CCN(c2ccc(-n3c(=O)ccc4cnc5ccc(-c6cnc7ccccc7c6)cc5c43)cc2C(F)(F)F)CC1
- Potency [1]: 4.18 µM (active)
- Potency [2]: 0.0209 µM (active)

SMILES: COc1cc2c(cc1O)CC[C@@H]1[C@@H]2CC[C@]2(C)[C@@H](O)CC[C@@H]12
- Potency [1]: 0.418 µM (active)
- Potency [2]: 0.833 µM (active)

SMILES: CCN(c1ccccc1)c1cc(NC)[n+](C)c(C)n1
- Potency [1]: 18.7 µM (active)
- Potency [2]: 18.7 µM (active)

SMILES: COc1cc(Nc2ncc(F)c(Nc3ccc4c(n3)NC(=O)C(C)(C)O4)n2)cc(OC)c1OC
- Potency [1]: 18.7 µM (active)
- Potency [2]: 16.6 µM (active)

SMILES: CC1(C)OC2=C(C(=O)c3ccccc3C2=O)[C@H](NCc2ccccc2)[C@H]1O
- Potency [1]: 2.64 µM (active)
- Potency [2]: 13.2 µM (active)

SMILES: CC[C@@H](C(=O)O)C1CC[C@H](C)C([C@@H](C)[C@H](O)[C@H](C)C(=O)[C@H](CC)C2O[C@]3(C=C[C@@H](O)[C@]4(CC[C@@](C)(C5CC[C@](O)(CC)[C@H](C)O5)O4)O3)[C@H](C)C[C@@H]2C)O1 (stereo partly specified)
- Potency [1]: 0.0418 µM (active)
- Potency [2]: 20.9 µM (active)

SMILES: NC(=O)c1ccc(-c2nc(-c3ccc4c(c3)OCCO4)c(-c3ccccn3)[nH]2)cc1
- Potency [1]: 20.9 µM (active)
- Potency [2]: inactive

SMILES: CC1(C)SCCN(S(=O)(=O)c2ccc(OCC#CCO)cc2)[C@@H]1C(=O)NO
- Potency [1]: inactive
- Potency [2]: inactive

SMILES: COc1cc(OC2CCN(C)CC2)ccc1Nc1ncc2c(n1)n(C1CCCC1)c(=O)n2C
- Potency [1]: 10.5 µM (active)
- Potency [2]: 16.6 µM (active)

SMILES: CC(C)(N)C(=O)N[C@H](COCc1ccccc1)C(=O)N1CCC2(CC1)CN(S(C)(=O)=O)c1ccccc12
- Potency [1]: 18.7 µM (active)
- Potency [2]: 8.33 µM (active)

SMILES: c1ccc2c(CCNc3ccc(Nc4ccncc4)cc3)c[nH]c2c1
- Potency [1]: 1.87 µM (active)
- Potency [2]: 20.9 µM (active)

SMILES: COc1cc2c(Oc3ccc(NC(=O)C4(C(=O)Nc5ccc(F)cc5)CC4)cc3F)ccnc2cc1OCCCN1CCOCC1
- Potency [1]: 16.6 µM (active)
- Potency [2]: 16.6 µM (active)

SMILES: Cn1cc(-c2ccc3nnc(Sc4ccc5ncccc5c4)n3n2)cn1
- Potency [1]: inactive
- Potency [2]: inactive

SMILES: O=C(NCCCNc1nc(Nc2cccc(NC(=O)N3CCCC3)c2)ncc1I)c1cccs1
- Potency [1]: 11.8 µM (active) and 3.32 µM (active)
- Potency [2]: 20.9 µM (active) and 23.5 µM (active)

SMILES: O=c1cc(CN2CCOCC2)occ1OCCCCCSc1ccnc2cc(C(F)(F)F)ccc12
- Potency [1]: 20.9 µM (active)
- Potency [2]: 5.9 µM (active)

SMILES: CCOc1cc(N2CCC(O)CC2)ccc1Nc1ncc2c(n1)N(C)c1ccccc1C(=O)N2C
- Potency [1]: 13.2 µM (active)
- Potency [2]: 16.6 µM (active)

SMILES: C[C@@H]1C[C@H]2[C@@H]3CCC4=CC(=O)C=C[C@]4(C)C3(F)[C@@H](O)C[C@]2(C)[C@@]1(O)C(=O)CO (stereo partly specified)
- Potency [1]: 0.059 µM (active)
- Potency [2]: inactive

SMILES: Cc1ccc(C(N)=O)cc1Nc1nccc(-c2cn(C(C)C)c3cnccc23)n1
- Potency [1]: 2.64 µM (active)
- Potency [2]: 7.43 µM (active)

SMILES: CCNC(=O)c1noc(-c2cc(C(C)C)c(O)cc2O)c1-c1ccc(CN2CCOCC2)cc1
- Potency [1]: 0.0015 µM (active)
- Potency [2]: 0.0021 µM (active)

SMILES: CO[C@@H]1[C@H](N(C)C(=O)c2ccccc2)C[C@H]2O[C@]1(C)n1c3ccccc3c3c4c(c5c6ccccc6n2c5c31)C(=O)NC4
- Potency [1]: 0.469 µM (active)
- Potency [2]: 1.05 µM (active)

SMILES: O=C(O)c1ccc2cc(-c3ccc(O)c(C45CC6CC(CC(C6)C4)C5)c3)ccc2c1
- Potency [1]: 0.0935 µM (active)
- Potency [2]: 18.7 µM (active)

SMILES: CC(=O)N(C)C1(c2ccccc2)CCN(CCC[C@]2(c3ccc(Cl)c(Cl)c3)CCCN(C(=O)c3ccccc3)C2)CC1
- Potency [1]: 13.2 µM (active)
- Potency [2]: 18.7 µM (active)

SMILES: COc1c(Cl)cc2c([nH]c3cnccc32)c1NC(=O)c1cccnc1C
- Potency [1]: inactive
- Potency [2]: inactive

SMILES: Cc1ccc(-c2ncn(-c3ccc(Nc4nccc(-c5cccc(N6CCOCC6)c5)n4)cc3)n2)cn1
- Potency [1]: 0.0264 µM (active)
- Potency [2]: 0.0235 µM (active)

SMILES: CC(C)C[C@@H](C(=O)N[C@H](C(=O)OC1CCCC1)c1ccccc1)[C@H](O)C(=O)NO
- Potency [1]: 23.5 µM (active)
- Potency [2]: 16.6 µM (active)

SMILES: CCCCc1ccc(NS(=O)(=O)c2ccc(C)c(C(=O)N3CCN(c4cccc(C)c4C)CC3)c2)cc1
- Potency [1]: 20.9 µM (active)
- Potency [2]: 23.5 µM (active)

SMILES: Cc1cc(Nc2nc(N[C@@H](C)c3ncc(F)cn3)ncc2Cl)n[nH]1
- Potency [1]: inactive
- Potency [2]: inactive

SMILES: CCN(CC)CCn1c(=O)c(Cc2ccc(OC)cc2)nc2ccccc21
- Potency [1]: inactive
- Potency [2]: inactive

SMILES: Cn1c(Nc2ccc(C(F)(F)F)cc2)nc2cc(Oc3ccnc(-c4ncc(C(F)(F)F)[nH]4)c3)ccc21
- Potency [1]: 11.8 µM (active)
- Potency [2]: 23.5 µM (active)

SMILES: OC[C@H](Cc1ccccc1)Nc1nc(Oc2ccc3c(c2)CCC3)nc2c1ncn2Cc1ccc(-c2ccccc2)cc1
- Potency [1]: 10.5 µM (active)
- Potency [2]: 13.2 µM (active)

SMILES: CC(C)(C)OC(=O)Nc1ccc(-c2cc(C(=O)NCCCCCCC(=O)NO)no2)cc1
- Potency [1]: 0.0935 µM (active)
- Potency [2]: 1.18 µM (active)

SMILES: CCC(=O)N[C@H]1CC[C@H](C(=O)N(C)c2ccc(-c3nc4ccccc4o3)cc2)C1
- Potency [1]: 7.43 µM (active)
- Potency [2]: 7.43 µM (active)

SMILES: COC(=O)[C@]12CCC(C)(C)C[C@@H]1[C@@H]1C(=O)C=C3[C@@]4(C)C=C(C#N)C(=O)C(C)(C)[C@@H]4CC[C@@]3(C)[C@]1(C)CC2
- Potency [1]: 0.526 µM (active)
- Potency [2]: 0.833 µM (active)

SMILES: Nc1cccc(S(=O)(=O)N2CCCN(S(=O)(=O)c3ccc4c(c3)OCCO4)CC2)c1
- Potency [1]: inactive
- Potency [2]: inactive

SMILES: Cc1ccc(NC(=O)c2ccc(CN3CCN(C)CC3)cc2)cc1Nc1nc(-c2cccnc2)cs1
- Potency [1]: 20.9 µM (active)
- Potency [2]: 23.5 µM (active)

SMILES: COc1cc2nc(-c3ccc(N4CCN(C)CC4)cc3)nc(NCCN3CCOCC3)c2cc1OC
- Potency [1]: 2.35 µM (active)
- Potency [2]: 18.7 µM (active)

SMILES: Cc1ccc(S(=O)(=O)Nc2cc(Cl)ccc2C(=O)Nc2nc(-c3ccccc3)cs2)cc1
- Potency [1]: 5.9 µM (active)
- Potency [2]: 2.09 µM (active)

SMILES: CCOc1cc2ncc(C#N)c(Nc3ccc(F)c(Cl)c3)c2cc1NC(=O)C=CCN(C)C
- Potency [1]: 4.69 µM (active)
- Potency [2]: 14.8 µM (active)

SMILES: CNC(=O)c1cc(Oc2ccc(NC(=O)Nc3ccc(Cl)c(C(F)(F)F)c3)c(F)c2)ccn1
- Potency [1]: 20.9 µM (active)
- Potency [2]: 26.4 µM (active)

SMILES: C=CCn1c(=O)c2cnc(Nc3ccc(N4CCN(C)CC4)cc3)nc2n1-c1cccc(C(C)(C)O)n1
- Potency [1]: 0.187 µM (active)
- Potency [2]: 0.166 µM (active)

SMILES: Cc1ccc2c(c1)C(=O)[C@@]1(O)CCN(c3ccccc3)C1=N2
- Potency [1]: inactive
- Potency [2]: inactive

SMILES: COc1cccc2nc(-c3cccs3)nc(NN3C(=O)C=C(C)C3=O)c12
- Potency [1]: 0.0166 µM (active)
- Potency [2]: 5.9 µM (active)

SMILES: Cc1ccnc(NS(=O)(=O)c2ccc(NC(=O)Nc3ccc(S(=O)(=O)Nc4nccc(C)n4)cc3)cc2)n1
- Potency [1]: 16.6 µM (active)
- Potency [2]: 18.7 µM (active)

SMILES: CC(=O)Nc1ccc([C@H](C)C(=O)Nc2ncc(C(C)C)s2)cc1
- Potency [1]: 0.296 µM (active)
- Potency [2]: 0.662 µM (active)

SMILES: CC1(C)Cc2c(-c3ccccc3)c(-c3ccc(Cl)cc3)c(CC(=O)O)n2C1
- Potency [1]: 18.7 µM (active)
- Potency [2]: 16.6 µM (active)

SMILES: C[C@]1(CO)CN(c2cc(C(=O)Nc3ccc4c(c3)-c3c(c(C(N)=O)nn3-c3ccc(F)cc3)CC4)c(Cl)cn2)C[C@@]1(C)CO
- Potency [1]: 3.32 µM (active)
- Potency [2]: 16.6 µM (active)

SMILES: COCC(=O)NCC=Cc1ccc2ncnc(Nc3ccc(Oc4ccc(C)nc4)c(C)c3)c2c1
- Potency [1]: 23.5 µM (active)
- Potency [2]: 18.7 µM (active)
